Screening results (PubChem)
This is a sample that favours compounds with a hit; in the whole collection about 3.5% have one here.
Tau fibril FP = inhibitors of human tau fibril formation | P10636 | K18 P301L tau heparin fibrillization, Alexa594 FP, 6 h | Potency, µM (top dose mostly 57.7 µM), without a hit: at the highest dose activity, negative = inhibition, actives largely listed as inhibitors | actives 0.39% (n = 280,000) | AID 1468; also: nearly all actives have a fitted effect of over 55% in size
Target sequence (P10636 561-689 P618L limits assumed): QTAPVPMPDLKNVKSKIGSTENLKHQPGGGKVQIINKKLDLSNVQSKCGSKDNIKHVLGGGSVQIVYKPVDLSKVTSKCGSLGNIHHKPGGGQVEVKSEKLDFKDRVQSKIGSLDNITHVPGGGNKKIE
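Heparin (20 uM) drove fibril formation of recombinant tau K18 P301L, 15 uM unlabeled with 0.24 uM Alexa 594 label, for 6 hr at 37 C in 100 mM sodium acetate pH 7. Fluorescence polarization (555/632 nm) read 1 hr after 30 uM ThT.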
TRb SRC2 PPI = inhibitors of human thyroid hormone receptor beta-SRC2 interaction; TRbeta-SRC2 peptide binding, fluorescence polarization; receptor liganded with 1 µM T3; actives 0.065% (n = 280,000); AID 1469; Potency, µM (series often up to 106 µM), without a hit: at the highest dose activity change, negative = inhibition, hits mostly inhibitors; P10828;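 also: plate controls were bound peptide for no effect and peptide without receptor for full effect; nearly all actives have a fitted effect of over 50% in size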
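Human TRb LBD (0.6 uM) plus Texas Red-labeled SRC2 peptide (20 nM), 1uM T3, 5% DMSO, 5 hr at ambient temperature. Decreased polarization (555/632 nm) flags inhibition; data normalized to free and bound peptide controls.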
TR SRC2 fluor cs = counter-screen for TRb-SRC2 inhibitors: fluorescence interference; TRb/SRC2 Texas Red total fluorescence interference; Potency, µM (series often up to 106 µM), for the others: at the highest dose fluorescence change, negative = quenching; actives 0.29% (n = 280,000); active = well fitted curve in either direction with a large enough effect; inconclusive = small, poorly fitted or top-dose-only effect
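Human TRb ligand-binding domain at 0.6 uM with 20 nM Texas Red SRC2 peptide in Tris buffer containing 1 uM T3 and 5% DMSO, incubated with compound 5 h at ambient temperature. Total fluorescence (555/632 nm) calculated as parallel + 2 × perpendicular.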
Tau fluor cs = counter-screen for tau fibril formation inhibitors; tau K18 P301L Alexa594 fluorescence, heparin fibrillization; Potency, µM (series often up to 57.7 µM), for inactives: at the top dose activity change, negative = decrease; actives 0.93% (n = 280,000); AID 1463; also: nearly all actives have a fitted effect of over 55% in size
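Human K18 P301L tau (15 uM unlabeled plus 0.24 uM Alexa 594-labeled, final) in 100 mM sodium acetate pH 7 was mixed with compound and 20 uM heparin and incubated 6 hr at 37 C.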
JMJD2E inh = blocks human JMJD2E demethylase activity | B2RXH2 | JMJD2E catalytic domain, FDH-coupled NADH fluorescence (FDH is formaldehyde dehydrogenase) | Potency, µM (titrated, usually from 57.1 µM), for the others: at the top dose activity change, negative = inhibition, actives largely listed as inhibitors | actives 1.6% (n = 230,000) | AID 2147; active = well fitted inhibition curve with a large enough effect, not every such curve was filed as active; inconclusive = small, poorly fitted or top-dose-only effect, or another doubt; inactive = no such curve, though single readings can be large or run the other way;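 also: 0% = wells with enzyme and -100% = buffer wells without enzyme; nearly all actives have a fitted effect of over 50% in size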
Target sequence (B2RXH2 1-337 limits assumed): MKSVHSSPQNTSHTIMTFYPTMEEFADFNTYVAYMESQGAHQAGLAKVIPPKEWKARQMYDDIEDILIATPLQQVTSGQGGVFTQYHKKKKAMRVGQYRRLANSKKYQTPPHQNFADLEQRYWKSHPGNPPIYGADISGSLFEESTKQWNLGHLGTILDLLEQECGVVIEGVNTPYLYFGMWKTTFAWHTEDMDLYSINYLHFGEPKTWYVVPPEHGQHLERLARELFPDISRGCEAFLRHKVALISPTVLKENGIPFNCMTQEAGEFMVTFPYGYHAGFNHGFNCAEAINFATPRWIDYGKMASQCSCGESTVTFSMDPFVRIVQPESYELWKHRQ
Tau ThT inhib = tau fibrillization inhibition (ThT binding). P10636. recombinant tau K18 P301L (four-repeat tau fragment), heparin-induced fibrillization, ThT fluorescence. Potency, µM (highest dose often 57.4 µM), for the others: at the top dose activity, negative = inhibition, hits mostly inhibitors. actives 2.1% (n = 270,000); also: nearly all actives have a fitted effect of over 55% in size
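Recombinant human tau K18 fragment […] carrying P301L, 15 uM unlabeled plus 0.24 uM Alexa 594-labeled, was fibrillized with 20 uM heparin in 100 mM sodium acetate pH 7 for 6 hr at 37 C; 30 uM ThT fluorescence read after 1 hr.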
* = called active by the depositor; ? = inconclusive; / = no result given; ! = not confirmed by another sample; [ ] = dose if it differs, or a comment. Unless noted, calls follow the shape of the dose curve; as a rule, active = well fitted curve in the direction sought with a large enough effect; inconclusive = small, poorly fitted or top-dose-only effect, or another doubt; inactive = no such curve, though single readings can be large; an effect the other way counts as inactive or inconclusive. Unless noted, % is scaled to controls: 0 for no effect and ±100 for the full control effect; potency is read from the fitted curve at half-maximal effect.

SMILES	Tau fibril FP	TRb SRC2 PPI	TR SRC2 fluor cs	Tau fluor cs	JMJD2E inh	Tau ThT inhib
Cc1c(O)c(CN2CCCC2)cc2c3c(c(=O)oc12)CCC3	?	?	3.3%	-21.9%	?	12.6µM*
Cc1cccc(NC(=O)CN2C(=O)CCc3ccccc32)c1C	?	-15.8%	11.2µM*[quencher]	?	/	-10.6%
Cc1cccc(C)c1N=C1NN=C(c2ccccc2F)CS1	8.3%	0.6%	-2.0%	-18.2%	-17.2%	?
CC(=O)C1=C(c2ccccc2)NC(=O)NC1c1ccccc1OCC(=O)NCc1ccccc1 (configuration not stated)	3.1%	1.2%	-1.1%	-7.3%	-0.1%	-6.7%
Cc1ccc(NC(=O)Cn2c(O)c(N=NC(=O)c3cc4ccccc4cc3O)c3ccccc32)cc1	15.1%	6.8%	-11.4%	-21.9%	-1.8%	?
O=C(CSc1cccc2cccnc12)N/N=C/c1cccc(O)c1	-11.5%	-0.4%	-1.6%	-12.2%	?	?
Cc1ccc(N=Nc2c(N)n(-c3ccccc3)[nH]c2=O)cc1	-2.2%	1.3%	-2.3%	10µM*[quencher]	-2.4%	3.16µM*
O=C(Cc1nnc(NC(=O)Nc2ccccc2)s1)Nc1ccccc1	-11.7%	6.4%	2.6%	-9.4%	5.3%	/
Cc1ccc(NC(=O)CN2C(=O)S/C(=C\c3cc(C)n(-c4cccc(C(=O)O)c4)c3C)C2=O)cc1	13.1%	-0.5%	-3.7%	-4.5%	?	?
COc1ccc(OC)c(CNC(=O)C2CCN(c3ncnc4c3nc3n4CCCCC3)CC2)c1	-0.3%	1.4%	9.4%	-1.7%	/	-1.3%
CCOC(=O)c1ccc(NC(=O)c2cn(-c3ccccc3)nc2-c2ccncc2)cc1	28.2µM*	-2.5%	2.8%	?	46.0%	-4.3%
Oc1ccc(/C=N/Nc2ncc(Br)cn2)c(O)c1	18.1%	3.5%	-22.4%	?	11.2µM*	?
O=C(N/N=C/c1ccc(F)cc1)c1cc(-c2ccco2)nc2ccccc12	9.3%	2.6%	31.6µM*[quencher]	?	?	?
O=C(Nc1ccccc1)N1CC=C(c2ccccc2)CC1	-0.8%	-4.0%	-1.9%	-8.3%	-24.1%	-24.5%
Cc1ccccc1N=C1NN=C(c2ccccc2F)CS1	?	-1.7%	-1.6%	-29.7%	-2.7%	28.2µM*
CCn1c(SCc2nc3cc(OC)c(OC)cc3c(=O)[nH]2)nnc1-c1ccncc1	6.0%	-5.7%	-0.6%	-0.7%	1.1%	-9.1%
Cc1ccc(N/C=C/C(=O)c2cccs2)cc1C	-8.7%	-1.4%	-4.6%	-29.3%	-39.6%	?
CN(C)c1ccc(/C=C(/NC(=O)c2ccccc2)C(=O)N/N=C/c2ccc([N+](=O)[O-])c(O)c2)cc1	2.1%	-6.4%	-4.0%	14.1µM*[quencher]	0.6%	3.98µM*
CC1=NN(C(N)=S)C(=O)C1N=Nc1cccc2ccccc12 (configuration not stated)	-8.5%	-1.8%	-4.1%	?	-4.9%	3.98µM*
O=c1c(O[C@@H]2O[C@H](CO)[C@@H](O)[C@H](O)[C@H]2O)c(-c2ccc(O)cc2)oc2cc(O)cc(O)c12	/	3.2%	-7.0%	/	/	/
Cc1cccc(NC(=O)CN2C(=O)N/C(=C/c3cc(C)n(C)c3C)C2=O)c1	4.7%	2.6%	-3.8%	?	31.6µM*	?
Cc1ccc2nc(-c3ccc(NC(=S)NC4CC(C)(C)NC(C)(C)C4)cc3)sc2c1	11.2µM*	4.9%	-6.0%	7.94µM*[quencher]	?	?
Cc1c(/C=N/Nc2ccc(F)cc2)c(O)n(C)c(=O)c1C#N	?	9.7%	4.8%	-26.5%	?	14.1µM*
COc1ccc(Nc2ncnc3sc(-c4ccccc4)cc23)cc1OC	?	-1.8%	-10.2%	14.1µM*[quencher]	?	?
CCc1cc(C(=O)Nc2sc(C)c(CC)c2C#N)no1	?	-5.8%	3.3%	?	/	28.2µM*
SMILES	Tau fibril FP	TRb SRC2 PPI	TR SRC2 fluor cs	Tau fluor cs	JMJD2E inh	Tau ThT inhib
Fc1ccc(Nc2nc(SCc3ccc(Cl)cc3)nc3ccccc23)cc1	7.94µM*	6.2%	-5.1%	?	/	?
Cc1ccc2nc(SCC(=O)Nc3ccc4c(c3)OCCO4)[nH]c2c1	-5.0%	-4.8%	1.5%	?	2.3%	?
C[C@@](Cc1ccc(O)c(O)c1)(NN)C(=O)O	?	-3.2%	-2.9%	?	3.55µM*!	14.1µM*!
COc1ccc(C(=O)NC(=S)Nc2ccc(N3CCCC3)cc2)cc1	1.9%	1.5%	-0.3%	-21.8%	-8.2%	?
Cc1noc2ncnc(N3CCN(c4cccc(C(F)(F)F)c4)CC3)c12	1.8%	6.4%	-6.8%	-8.8%	/	-12.5%
O=C1c2cccc(O)c2C(=O)c2c(O)cc(CO)cc21	/	-1.1%[201 µM]	-6.0%[201 µM]	/	/	/
O=C1NCCCC2c3cc(O)c4ccccc4c3OC12N1CCCCC1 (configuration not stated)	?	-28.2%	-4.9%	?	?	12.6µM*
CCNC(=S)/C(=C(/[O-])c1ccc([N+](=O)[O-])cc1)[n+]1ccccc1	0.0%	3.3%	-0.5%	-15.9%	-5.7%	?
CCN(CC)S(=O)(=O)c1ccc(OC)nc1	-7.9%	-0.1%	-1.5%	-5.2%	-13.4%	-6.3%
CCc1ccc(/C=C2\CN(CC)Cc3c2nc2ccccc2c3C(=O)O)cc1	?	-4.2%	-7.8%	-29.2%	15.2%	25.1µM*
COc1ccc(NCc2cc3ccccc3[nH]c2=O)cc1	-1.9%	-12.1%	-2.9%	-13.7%	?	?
COc1cc2[nH]c(=O)n(CCCC(=O)N(C)Cc3ccccc3)c(=O)c2cc1OC	-9.2%	-1.8%	-1.3%	-19.1%	/	-12.5%
NC(=O)CC(NC(=O)Cc1ccc(Br)cc1)c1ccc(NCCc2ccc(Cl)cc2)c([N+](=O)[O-])c1 (configuration not stated)	?	-4.4%	0.9%	?	-2.0%	?
O=C(O)c1cccc(Cn2c(Cl)c(/C=N/Nc3ccccc3)sc2=O)c1	?	6.5%	-4.1%	?	-24.2%	17.8µM*
